In the supplement of paper PMC6555819:

What was measured:
Assay in all cases: PBM binding z-score (relative to random genomic background probes); higher = stronger binding; sequences stand for … in GC…GCGATTGACAGCGTAGAATGAAGG
[1] = tested on: RARb homodimer (NR concentration 270 nM)
Summary of the method: (§1)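 The probes on custom Agilent 4×180K protein-binding microarrays were double-stranded, with 34-nt variable regions bearing direct-repeat seeds, single-nucleotide variants, half-site ablations and random human genomic background sequences. Incubation lasted 1 h with ligand-free nuclear receptor dimers in PBS pH 7.4, 2% milk, 0.02% Triton X-100, 1 mM DTT, 0.2 mg/mL BSA and 0.4 mg/ml salmon testes DNA. Antibodies against each partner (one per run) detected bound dimers, and fluorescence scans were regression-normalized. Binding z-scores take the random background probes as reference.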

[2] = tested on: RARg:RXRa (NR concentration 270 nM, RXRa partner concentration 90 nM)
Summary of the method: as §1

[3] = tested on: RARg homodimer (NR concentration 270 nM)
Summary of the method: as §1

[4] = tested on: RXRa DBDmut IVT, anti-RXR (DBD mutation: RXRa K156A/R161A, NR concentration 90 nM)
Summary of the method: as §1

[5] = tested on: RXRa homodimer (NR concentration 180 nM)
Summary of the method: as §1

[6] = tested on: THRa:RXRa (NR concentration 90 nM, RXRa partner concentration 90 nM)
Summary of the method: as §1

[7] = tested on: THRa homodimer (NR concentration 90 nM)
Summary of the method: as §1

[8] = tested on: VDR:RXRa (NR concentration 270 nM, RXRa partner concentration 90 nM)
Summary of the method: as §1

[9] = tested on: VDR homodimer (NR concentration 270 nM)
Summary of the method: as §1

AGAAAGAGGTTATTAAGATCAGGGAATTGCGGTC was tested, and the PBM binding z-score [1] was 1.12, the PBM binding z-score [2] was 1.78 and the PBM binding z-score [3] was 1.29. It also gave a PBM binding z-score [4] of 1.26, a PBM binding z-score [5] of 2.21 and a PBM binding z-score [6] of 1.39. It also gave a PBM binding z-score [7] of 0.443, a PBM binding z-score [8] of 2.57 and a PBM binding z-score [9] of 0.737.
In the case of AGAACGAGGGCACGCTGAGTCGATAGCAGAGTAG, the PBM binding z-score [1] is reported as 1.02, the PBM binding z-score [2] is reported as 1.92 and the PBM binding z-score [3] is reported as 2.12. The PBM binding z-score [4] was 1.87, the PBM binding z-score [5] was 1.29 and the PBM binding z-score [6] was 1.72. It also gave a PBM binding z-score [7] of -0.22, a PBM binding z-score [8] of 0.908 and a PBM binding z-score [9] of 0.912.
Work on TCTGCTAGGTCAGTTGGTAAGCTAACGAGCTGCC yielded a PBM binding z-score [1] of 1.95, a PBM binding z-score [2] of 2.35 and a PBM binding z-score [3] of 3.32. It also gave a PBM binding z-score [4] of 0.399, a PBM binding z-score [5] of 0.543 and a PBM binding z-score [6] of 1.16. For the same sequence, the PBM binding z-score [7] was -0.266, the PBM binding z-score [8] was -0.00155 and the PBM binding z-score [9] was -0.694.
With ATCTCTAGGTAAGACTCAGTTCAGTGACGAACGC the PBM binding z-score [1] was 0.735, the PBM binding z-score [2] was 0.464 and the PBM binding z-score [3] was 0.443. The PBM binding z-score [4] was 0.676, the PBM binding z-score [5] was 0.364 and the PBM binding z-score [6] was 0.824. The PBM binding z-score [7] was 0.878, the PBM binding z-score [8] was 0.924 and the PBM binding z-score [9] was 1.74.
Work on TCTTGTAGATCAAGCAGGTTTAGAAAGCCTGAGT yielded a PBM binding z-score [1] of -0.518, a PBM binding z-score [2] of -0.361 and a PBM binding z-score [3] of -0.474. It also gave a PBM binding z-score [4] of 0.521, a PBM binding z-score [5] of -0.16 and a PBM binding z-score [6] of -0.173. The PBM binding z-score [7] was -0.583, the PBM binding z-score [8] was 0.444 and the PBM binding z-score [9] was 0.0833.
Work on CGTCAAAGTTCAAGGTAACGTAGCAGAAAGCAGC yielded a PBM binding z-score [1] of 3.85, a PBM binding z-score [2] of 5.5 and a PBM binding z-score [3] of 6.15. It also gave a PBM binding z-score [4] of 4.38, a PBM binding z-score [5] of 4.75 and a PBM binding z-score [6] of 3.01. The PBM binding z-score [7] was 1.09, the PBM binding z-score [8] was 3.6 and the PBM binding z-score [9] was 3.26.
With TCATATAGGTAAAAGGTGAAAGTGGGTGTGGTAA the PBM binding z-score [1] was 2.35, the PBM binding z-score [2] was 2.16 and the PBM binding z-score [3] was 1.01. It also gave a PBM binding z-score [4] of 1.87, a PBM binding z-score [5] of 3.15 and a PBM binding z-score [6] of 2.07. For the same sequence, the PBM binding z-score [7] was 1.12, the PBM binding z-score [8] was 2 and the PBM binding z-score [9] was 0.877.
In the case of TCTTTTAGATCAAGCAGGTTAAGAAAGCCTGAGT, the PBM binding z-score [1] is reported as 0.0271, the PBM binding z-score [2] is reported as 0.216 and the PBM binding z-score [3] is reported as 0.212. For the same sequence, the PBM binding z-score [4] was 1.19, the PBM binding z-score [5] was 0.49 and the PBM binding z-score [6] was 0.401. For the same sequence, the PBM binding z-score [7] was -0.436, the PBM binding z-score [8] was 0.762 and the PBM binding z-score [9] was 0.0126.
Work on CATACAGGGTCAGCTAGGCCTGAGTAGGGACGGC yielded a PBM binding z-score [1] of 2.93, a PBM binding z-score [2] of 4.26 and a PBM binding z-score [3] of 4.49. It also gave a PBM binding z-score [4] of 1.02, a PBM binding z-score [5] of 4.15 and a PBM binding z-score [6] of 2.71. The PBM binding z-score [7] was 0.977, the PBM binding z-score [8] was 2.61 and the PBM binding z-score [9] was 0.628.
With ATACCAAAGTGATCGTGAGGTCGTTGATACTAAC the PBM binding z-score [1] was 1.13, the PBM binding z-score [2] was 0.445 and the PBM binding z-score [3] was 0.273. For the same sequence, the PBM binding z-score [4] was 1.02, the PBM binding z-score [5] was 0.855 and the PBM binding z-score [6] was 2.76. It also gave a PBM binding z-score [7] of 2.01, a PBM binding z-score [8] of 2.02 and a PBM binding z-score [9] of 3.16.
CGTCAAAGTTCAAGGTAACGTGACAGAAAGCAGC showed a PBM binding z-score [1] of 3.72, a PBM binding z-score [2] of 5.21 and a PBM binding z-score [3] of 5.97. The PBM binding z-score [4] was 4.54, the PBM binding z-score [5] was 4.26 and the PBM binding z-score [6] was 2.99. It also gave a PBM binding z-score [7] of 1.08, a PBM binding z-score [8] of 3.71 and a PBM binding z-score [9] of 3.04.
With ATCTCTAGGTAACCAAGCTCAGTGAATGCCGAAC the PBM binding z-score [1] was -0.00643, the PBM binding z-score [2] was 0.122 and the PBM binding z-score [3] was -0.0382. For the same sequence, the PBM binding z-score [4] was -0.17, the PBM binding z-score [5] was -0.107 and the PBM binding z-score [6] was 0.646. For the same sequence, the PBM binding z-score [7] was 0.537, the PBM binding z-score [8] was -0.169 and the PBM binding z-score [9] was 0.149.
For CTCGACAGGTCGTGCTCAGGTGAGTATACCAAAC, the PBM binding z-score [1] was 1.11, the PBM binding z-score [2] was 2.21 and the PBM binding z-score [3] was 1.33. The PBM binding z-score [4] was 0.53, the PBM binding z-score [5] was 1.3 and the PBM binding z-score [6] was 3.08. The PBM binding z-score [7] was 0.709, the PBM binding z-score [8] was 0.597 and the PBM binding z-score [9] was 0.293.
GCTGCTAGGTCAGGTTGTTCAGCTAACGGGTACG showed a PBM binding z-score [1] of 2.56, a PBM binding z-score [2] of 2.2 and a PBM binding z-score [3] of 3.13. The PBM binding z-score [4] was 0.777, the PBM binding z-score [5] was 0.914 and the PBM binding z-score [6] was 1.71. It also gave a PBM binding z-score [7] of 0.779, a PBM binding z-score [8] of 0.65 and a PBM binding z-score [9] of 0.556.
CCTTACGGGACACTGACAGGTTATAGCATTTGGA showed a PBM binding z-score [1] of 0.492, a PBM binding z-score [2] of 0.652 and a PBM binding z-score [3] of 0.903. The PBM binding z-score [4] was 0.645, the PBM binding z-score [5] was 0.341 and the PBM binding z-score [6] was 0.178. It also gave a PBM binding z-score [7] of 0.0512, a PBM binding z-score [8] of -0.00746 and a PBM binding z-score [9] of -0.0453.
AGAATCAGGTTATTAAGATCAGGGAATTGCGGTC was tested, and the PBM binding z-score [1] was 0.785, the PBM binding z-score [2] was 0.291 and the PBM binding z-score [3] was 0.541. The PBM binding z-score [4] was 0.627, the PBM binding z-score [5] was 0.596 and the PBM binding z-score [6] was 1.21. It also gave a PBM binding z-score [7] of 0.84, a PBM binding z-score [8] of 1.08 and a PBM binding z-score [9] of 0.616.
Sequence TTACCAAGGTGAGCTGAGGTCCTTGATCCAACTC has a PBM binding z-score [1] of 0.469, a PBM binding z-score [2] of 0.18 and a PBM binding z-score [3] of 0.227. The PBM binding z-score [4] was -0.639, the PBM binding z-score [5] was 0.399 and the PBM binding z-score [6] was 3.79. It also gave a PBM binding z-score [7] of 0.733, a PBM binding z-score [8] of 0.464 and a PBM binding z-score [9] of -0.397.
Sequence AGTCAATGTTCACTAGGTAACGTAAGATTCAGCT has a PBM binding z-score [1] of 0.00708, a PBM binding z-score [2] of 0.177 and a PBM binding z-score [3] of 0.455. For the same sequence, the PBM binding z-score [4] was 0.313, the PBM binding z-score [5] was 0.0273 and the PBM binding z-score [6] was 0.29. For the same sequence, the PBM binding z-score [7] was 0.282, the PBM binding z-score [8] was -0.0351 and the PBM binding z-score [9] was -0.164.
